The list is not random: actives were taken first. Their share in the collection is about 2.3%.
mHtt clearance: mutant huntingtin protein clearance. 47,000 tested, 0.42% active. inhibition, % at 1.5 µM. HeLa Exon1htt(103Q)mCFP, aggregate imaging; zero = plate's median compound well. AID 853;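 active = inhibition of aggregate fluorescence above about 70%, also judged a hit by eye on the cell image, limit read from the data, passing the limit was not always enough; inconclusive = no rule stated for this call; inactive = not judged a hit on image review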;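 also: cells exposed to compound for three days before fixation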
5HT1E antag: antagonists of human 5-HT1E serotonin receptor. 65,000 tested, 0.99% active. CHO 5-HT1E Ga15 NFAT-bla reporter, FRET, antagonist. AID 571. P28566. inhibition, % at 6 µM;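 active = inhibition above a set limit, the mean inhibition across every tested compound plus 3 SD, cut at about 29% in these data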;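 also: signal is the 460 over 535 nm emission ratio of beta-lactamase substrate; 0% = agonist plus DMSO wells and 100% = wells without agonist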
Target sequence (P28566 whole entry, looked up): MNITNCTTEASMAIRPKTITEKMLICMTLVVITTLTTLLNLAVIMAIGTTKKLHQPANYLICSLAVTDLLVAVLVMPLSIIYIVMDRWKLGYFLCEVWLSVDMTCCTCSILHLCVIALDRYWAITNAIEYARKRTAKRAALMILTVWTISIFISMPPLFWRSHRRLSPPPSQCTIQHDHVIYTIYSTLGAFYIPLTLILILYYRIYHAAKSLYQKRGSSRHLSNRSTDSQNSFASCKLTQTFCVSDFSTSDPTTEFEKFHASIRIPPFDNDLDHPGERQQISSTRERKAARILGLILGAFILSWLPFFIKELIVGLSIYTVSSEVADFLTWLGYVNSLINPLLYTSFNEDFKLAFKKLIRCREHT
HTR1E agonist: activates the human 5-HT1E serotonin receptor; P28566; CHO 5-HT1E Ga15 NFAT-bla reporter, FRET; 0% DMSO wells, 100% control agonist wells; activation, % at 6 µM; 65,000 tested, 0.69% active; AID 574;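 active = activation above a set limit, the screen-wide mean activation plus 3 SD, cut at about 8.5% in these data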;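 also: 100% = positive control agonist at 1 µM giving full maximal response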
5HT1a antag: blocks the human serotonin 5-HT1a receptor; inhibition, % at 10 µM; 62,000 tested, 0.68% active; P08908; CHO 5-HT1a Ga15 NFAT-bla reporter, antagonist mode;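 active = inhibition above the mean of all tested compounds plus 3 SD, cut at about 43% in these data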;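 also: receptor stimulated by 5-CT agonist at 100 nM near EC80; beta-lactamase reporter measured by ratiometric fluorescence of a cleavable substrate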
HTR1A agonist: agonists of human 5-HT1a serotonin receptor; AID 567; 65,000 tested, 0.56% active; activation, % at 10 µM; CHO 5-HT1a Ga15 NFAT-bla reporter, FRET ratio; 0% basal, 100% maximal reference agonist;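 active = activation above the screen-wide mean activation plus 3 SD, cut at about 19% in these data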;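 also: 0% = DMSO wells and 100% = 5-CT at EC100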
The depositor's hits bear a star; ? = inconclusive; nt = no result given.

SMILES	mHtt clearance	5HT1E antag	HTR1E agonist	5HT1a antag	HTR1A agonist
CCOCCCn1c(=S)[nH]c2cc(C(=O)N3CCN(C)CC3)ccc2c1=O	-20	-1	0	12	0
CN(C)c1ccc(/C=N/n2ncc3ccccc32)cc1	nt	6	3	-18	24*
COc1cccc(NC(=O)CSc2nc3c(c(-c4ccco4)c2C#N)CCCC3)c1	nt	0	-1	1	-5
Cn1c(SCC(=O)N2CCOCC2)nc2cccnc21	0	-1	0	-1	-3
O=S(=O)(c1ccc2oc(-c3ccncc3)nc2c1)c1ccc2oc(-c3ccncc3)nc2c1	nt	-14	1	-16	27*
CCOc1ccc(-n2c(SCc3nc(-c4cccs4)no3)nnc2-c2ccncc2)cc1	nt	13	0	50*	6
CC1Oc2ccccc2N(CC(=O)N2CCCc3ccccc32)C1=O (stereo unspecified)	-34	3	1	14	41*
COc1cccc(CNCc2ccccn2)c1OC	-80	2	11*	-10	-1
CC1(C)CC(=O)C(C=Nc2ccncc2)=C(O)C1	nt	6	-1	3	-1
N#Cc1nc(-c2ccccc2Cl)oc1N1CCCCC1	24	33*	0	nt	-1
C=CCn1c(/N=C/c2ccc(N(C)C)cc2)nc2ccccc21	20	7	0	10	-3
O=C(CN1CCN(c2ccc(F)cc2)CC1)c1ccc2c(c1)OCO2	nt	5	1	0	3
Cc1ccc2[nH]c(=O)c(C(c3nnnn3C3CCCC3)N(Cc3cccnc3)Cc3ccco3)cc2c1 (stereo unspecified)	-24	-2	3	3	98*
O=S(=O)(c1ccc(F)cc1)N1CCN(c2ncnc3c2cnn3-c2ccccc2)CC1	-85	-10	0	3	1
CCOC(=O)C1=C(C)NC(=O)NC1c1ccc(OCC(=O)Nc2ccccc2)c(OC)c1 (stereo unspecified)	29	-1	89*	14	1
N#Cc1c(-c2cccs2)cc(-c2ccccn2)nc1N	3	43*	2	5	6
COn1c(=S)[nH]c2ccccc2c1=O	-47	-14	0	nt	2
COc1ccc(-c2[nH]ncc2-c2ccc3c(c2)OCCO3)c(O)c1	nt	16	0	44*	-3
Cc1ccc(C(C)C)c(OCCNc2nc3c(c(=O)n(C)c(=O)n3C)n2C)c1	nt	-2	0	nt	-1
CC1=C(C)CS(=O)N(S(=O)(=O)c2ccc(Cl)cc2)C1 (stereo unspecified)	-15	-1	0	47*	-4
CCCn1c(C)nc2c(c1=O)c1nc3ccccc3nc1n2-c1ccc2c(c1)OCCO2	nt	3	-1	-5	-2
Cc1cccc(-n2c(CCCN3C(=O)c4ccccc4C3=O)nc3ccccc3c2=O)n1	nt	5	0	-4	-2
O=[n+]1c2c(n([O-])c3cc(F)c(F)cc31)CCCC2	-67	7	0	-5	-1
CC1(C)C(=O)C2(CCCCC2)C(=O)OC1c1ccc(O)cc1 (stereo unspecified)	nt	-13	0	-11	-2
CC(=O)c1ccc(N2CCN(C(=O)c3ccc(OCc4c(C)noc4C)cc3)CC2)cc1	nt	5	0	-2	-2
SMILES	mHtt clearance	5HT1E antag	HTR1E agonist	5HT1a antag	HTR1A agonist
CCCCn1c(=N)n(CC(O)COc2ccc(C)cc2)c2ccccc21 (stereo unspecified)	-170	-3	0	53*	-3
Cc1ccc(NC(=O)c2cc(-c3cccc(O)c3)on2)cc1C	-104	-13	0	8	0
COc1cccc(C2CC(=O)Nc3cc4c(cc32)OCCO4)c1OC(C)C (stereo unspecified)	nt	6	1	12	-1
CC(NC(=O)CSc1nc2sc3c(c2c(=O)n1-c1ccccc1)CCCC3)c1ccccc1 (stereo unspecified)	91*	nt	nt	nt	nt
COc1ccc(N2CCN(c3oc(COc4ccccc4Cl)nc3C#N)CC2)cc1	nt	2	0	50*	-4
O=C(Cn1c(NCCCO)nc2ccccc21)c1ccco1	nt	13	-1	2	2
CC[C@@H](C)[C@H](NC(=O)OC(C)(C)C)c1nnc(S(=O)(=O)Cc2cc(C)ccc2C)o1	nt	35*	0	57*	1
COc1cccc(NC(=O)N(C2CCCCC2)C(C)c2cccs2)c1 (stereo unspecified)	3	nt	nt	nt	nt
CC(C)CC(=O)N1CCN(Cc2cccc(F)c2)CC1	nt	8	1	1	0
COCCNC(=O)c1c(N)n(CCC2=CCCCC2)c2nc3ccccc3nc12	nt	-26	8	nt	29*
CCOC(=O)c1sc(C)c2c1NC(C)(c1cccs1)NC2=O (stereo unspecified)	nt	0	0	-1	0
Cc1nc2ccc(S(=O)(=O)NCC(=O)N3CCC(C)CC3)cc2s1	-295	4	0	-11	-3
Cc1nn(Cc2ccccc2)c(C)c1NC(=O)c1cc2nc(-c3ccco3)cc(C(F)(F)F)n2n1	-23	-4	0	-10	1
Cc1cc(NC(=O)CSc2nc(C(C)C)nc3sc4c(c23)CCCC4)no1	nt	-2	0	4	-2
N=c1n(Cc2ccccc2)c2ccccc2n1CC(O)COc1ccccc1 (stereo unspecified)	5	5	0	22	20*
Cc1nnc(SCC(=O)N2CCN(S(=O)(=O)c3ccc(Cl)cc3)CC2)n(N)c1=O	nt	2	24*	-9	-1
Cc1nc2sccn2c1-c1nc(C2CC2)c(C(=O)c2ccc3c(c2)NC(=O)CO3)s1	nt	-14	0	-8	-2
COc1cc2c(cc1OC)C1=C(C#N)CN(CC(=O)O)CN1CC2	nt	33*	-1	5	0
O=C(CSc1nc2ccccc2c(=O)n1CCCO)NCc1ccccc1	nt	-6	0	8	-3
CC(C)OC(=O)CSc1nc(N)c(C#N)c(-c2cccs2)c1C#N	nt	44*	0	-10	0
Cn1c(=O)oc2cc(S(=O)(=O)NCCN3CCN(c4ccccc4F)CC3)ccc21	24	5	0	57*	-2
COc1ccc2cc3cc(C(=O)Nc4ccccc4N4CCN(C)CC4)oc3nc2c1	-79	5	2	26	14
Cc1[nH]c(=O)[nH]c(=O)c1CSc1nnc([C@@H](NC(=O)OC(C)(C)C)C(C)C)o1	18	-19	0	-9	0
Cc1ccc(Cn2ccc(=O)c(OCc3c(Cl)cccc3Cl)c2C)cc1	0	nt	nt	nt	nt
[O-][N+]1=c2ccc(Nc3ccccc3)cc2=NC12CCCCC2	-115	30*	0	55*	-3
N#Cc1c(-c2cccnc2)c2c([nH]c1=S)CCCC2	-152	2	0	-4	-1
CCCCn1c(-c2ccc([N+](=O)[O-])cc2)n[nH]c1=S	3	nt	nt	nt	nt
CCOc1cc(N2CCOCC2)c(OCC)cc1NC(=O)COc1ncnc2ccccc12	-57	nt	nt	nt	nt
Oc1c(CN2CCCCC2)cc(Br)c2cccnc12	-10	41*	1	47*	11
Cc1cc(NC(=O)c2oc3ccccc3c2C)ccc1-n1cnnn1	nt	-5	0	6	1

Bioassay records deposited in PubChem by several laboratories.
